Several values for one entry are separate records, joined by “and”; a condition that tells them apart may be missing. Equal values may be shown once. Inconclusive results are not listed. Entries that show only a call come without a potency. Some structures have more than one record in an assay (separate samples or runs), and their calls can disagree. Activity calls are given as the source filed them. The call rests on the fitted dose curve; in most records, active means well fitted inhibition curve with a large enough effect in the repeat runs; inconclusive means weak or mixed curves; inactive means no such curve, though single readings can be large or run the other way.
These compounds were tested against Cytochrome P450 3A4 (Homo sapiens) (UniProt P08684) (assay: Cytochrome P450 Family 3 Subfamily A Member 4 (CYP3A4) small molecule antagonists: luciferase reporter qHTS assay (AID 1671201; further: nearly all actives have a fitted effect of over 50% in size)). Conditions: P450-Glo CYP3A4 enzyme, luciferin luminescence, 1 h; series mostly up to 115 µM.
Method in brief: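 Compounds in DMSO were pin-transferred onto CYP3A4 enzyme-substrate mix and held 10 min at room temperature. NADPH regenerating solution started the reaction for 1 h; luciferin detection reagent stopped it, and luminescence was read after 20 min.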
Potency means the concentration at half of the fitted maximal effect.

Sequence of Cytochrome P450 3A4 (Homo sapiens) (P08684 whole entry, looked up): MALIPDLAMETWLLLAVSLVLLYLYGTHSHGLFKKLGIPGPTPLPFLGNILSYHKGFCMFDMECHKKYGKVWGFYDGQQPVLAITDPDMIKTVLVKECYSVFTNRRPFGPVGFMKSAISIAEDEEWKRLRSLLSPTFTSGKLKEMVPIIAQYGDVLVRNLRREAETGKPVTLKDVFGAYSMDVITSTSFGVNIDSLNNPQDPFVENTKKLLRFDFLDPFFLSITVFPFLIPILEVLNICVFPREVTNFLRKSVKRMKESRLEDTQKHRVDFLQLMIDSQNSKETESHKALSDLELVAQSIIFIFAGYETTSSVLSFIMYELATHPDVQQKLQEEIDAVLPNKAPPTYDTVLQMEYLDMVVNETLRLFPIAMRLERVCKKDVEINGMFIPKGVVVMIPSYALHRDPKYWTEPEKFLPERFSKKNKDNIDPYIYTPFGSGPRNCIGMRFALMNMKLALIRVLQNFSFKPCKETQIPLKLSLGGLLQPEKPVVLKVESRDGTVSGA

Compound | Potency
CCCCCCCC(=O)OC | inactive
CCCCOC(=O)COc1ccc(Cl)cc1Cl | inactive
CC(=O)Nc1cccc(O)c1 | inactive
FC(F)(F)c1ccc(Cl)c(Cl)c1 | inactive
CC(C)(N)CO | inactive
O=C(O)c1ccc(C(=O)O)cc1 | inactive
O=C1CCC(N2C(=O)c3ccccc3C2=O)C(=O)N1 (configuration not stated) | inactive
Cc1cc(C)c(C)cc1C | inactive
CC(=O)OCC(=O)[C@@]12N=C(C)O[C@@H]1C[C@H]1[C@@H]3CCC4=CC(=O)C=C[C@]4(C)[C@H]3[C@@H](O)C[C@@]12C | inactive
Nc1ccccc1[N+](=O)[O-] | inactive
OCCOCCOCCO | inactive
CC(=O)c1ccccc1 | inactive
ON=C1CCCCC1 | inactive
Cc1ccc(N(C)C)cc1 | inactive
CN(C)CCOCCN(C)C | inactive
O=C(O)CC(C(=O)O)C(CC(=O)O)C(=O)O (configuration not stated) | inactive

Compound | Potency
O=S1(=O)CC=CC1 | inactive
CCc1cccc(C)c1N | inactive
O=C(OCCOCCOC(=O)c1ccccc1)c1ccccc1 | inactive
O=S(=O)(O)c1ccc2ccccc2c1 | inactive
O=C(O)CCCCCCCCCCC(=O)O | inactive
CCCCCCCCCC | inactive
CC1CCC(C(C)C)C(O)C1 (configuration not stated) | inactive
O=C(O)c1cc(O)c(O)c(O)c1 | inactive
C=CCNC(N)=S | inactive
O=C(O)c1ccc2c(c1)C(=O)OC2=O | inactive
C/C=C1/CC2C=CC1C2 (configuration not stated) | inactive and 31.7 µM (active)
O=C(O)CCCC[C@@H]1SC[C@@H]2NC(=O)N[C@@H]21 | inactive
CCCCCCOCCO | inactive
CC(C)CC(=O)CC(C)C | 22.7 µM (active) and inactive
c1ccc2c(c1)ccc1ccccc12 | inactive
COc1ccc(Nc2ccccc2)c(C)c1 | inactive
